The values below come from PubChem BioAssay AID1063 (University of Pittsburgh Molecular Library Screening Center, 2008).

Each structure is given as a SMILES string. The whole screen tested about 200,000 compounds, of which about 18,000 (9%) were called active. Only a selection was taken, and actives are over-represented in it overall. A number with no mark means an inactive call. No stated cut-off is given here; in the data, active means inhibition above about 50%; inactive means the rest.

The experiment in a line: antileishmanial activity against promastigotes – primary screen (AID 1063).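 Further: promastigotes grown with compound for 44 hours at 28 °C.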 The settings on record: Leishmania major promastigotes, resazurin fluorescence viability; at 10 µM; hits give high values. (The colour change of resazurin is a common sign of viable cells or microbes.)
Usually inhibition stands for the change of the read-out against control, counted positive when it falls. Turning to `CCCOC1CCCN(Cc2cn(C)nc2-c2ccccc2F)C1` (stereo unspecified), the inhibition is -5.85%.
To `COC(=O)[C@H](C)NC(=O)Nc1ccc(OC(F)(F)F)cc1` belongs -4.5%; to `CC(=O)c1ccc(S(=O)(=O)Nc2ccc(C(=O)NCC(c3ccccc3)N(C)C)cc2)cc1` (stereo unspecified), 0.26%; to `COc1ccc(C2NC(=S)NC3=C2CCc2ccccc23)cc1OC` (stereo unspecified), 57.7% (active).
Regarding `Cc1cccc(NC(=S)N2CCC(O)CC2)c1C`, the inhibition is -2.49%.
With `O=C(NN1C(=O)C2C3C=CC(O3)C2C1=O)c1ccccc1` (stereo unspecified), the inhibition is -9.99%.
To `OC(COc1ccc2ccccc2c1)CN1CCOCC1` (stereo unspecified) belongs 59.9% (active).
To `COc1ccc(N(CC(=O)Nc2ccc(C)cc2C)S(=O)(=O)c2ccccc2[N+](=O)[O-])c(OC)c1` belongs 9.22%; to `CN(C)c1ccc(/C=C/C(=O)c2ccc(C(C)(C)C)cc2)cc1[N+](=O)[O-]`, 27.1%.
To `CCOC(=O)c1c(C)nc(-c2ccccc2)nc1NC(=O)C(C)C` belongs 14.1%; to `COc1ccccc1C(=O)CSc1cccc[n+]1[O-]`, -7.87%.
Consider `O=C(Nc1nnc(Cc2ccccc2)s1)c1cnccn1`, for which the inhibition is 1.06%.
In the case of `O=C(O)Cc1ccc(NCc2ccccc2Cl)cc1` it was -1.01%.
In the case of `CCOc1ccc(-c2n[nH]c(=S)n2/N=C/c2cc3c(cc2[N+](=O)[O-])OCO3)cc1`, the inhibition was 52.8% (active).
To `COc1ccccc1NC(=S)N1CCN(C(c2ccccc2)c2ccccc2)CC1` belongs 65.1% (active).
In the case of `CCC(=O)c1ccc(OCC(O)CN2CCN(c3cccc(C(F)(F)F)c3)CC2)cc1` (stereo unspecified) it was 13.7%; in that of `O=C(c1ccc(F)cc1)n1cc(C(=S)N2CCOCC2)c2ccccc21`, -2.86%.
Turning to `COc1ccc(OC)c(S(=O)(=O)NCCC(C)C)c1`, the inhibition is -7.99%.
To `O=C(Nc1ccccc1)O/N=C1\CCCCC1c1ccc([N+](=O)[O-])cc1[N+](=O)[O-]` (stereo unspecified) belongs 99.6% (active); to `O=C(CN1CCN(c2ccc(O)cc2)CC1)NC1CCCc2ccccc21` (stereo unspecified), 94.5% (active); to `O=[N+]([O-])c1cc(S(=O)(=O)CCCN2CCOCC2)ccc1F`, 1.38%.
In the case of `O=C(Nc1ccc(S(=O)(=O)N2CCCCC2)cc1)c1cnccn1` it was -3.44%.
For the compound `Cc1nn(CC(=O)Nc2ccc(N(C)C)cc2)c(C)c1[N+](=O)[O-]`, the inhibition is 0.03%.
In the case of `O=C(NCc1ccccc1)C1CCCN(c2nc3ccsc3c(=O)s2)C1` (stereo unspecified) it was -5.75%; in that of `CCCn1c(C(O)c2cc(OC)ccc2OC)nc2ccccc21` (stereo unspecified), 19%; in that of `Cc1nn(-c2ccccc2)c(-n2cccc2)c1C(=O)O`, -0.36%.
In the case of `CCOC(=O)C1C(=O)C=C(c2ccc(OC)cc2)CC1c1ccco1` (stereo unspecified), the inhibition is 0.83%.
For `O=C(c1ccc(S(=O)(=O)N2CCOCC2)cc1)N1CCN(c2ccccc2)CC1`, the inhibition was -2.9%.
To `NS(=O)(=O)c1ccc(NC(=O)COC(=O)C2(c3ccc(F)cc3)CCCC2)cc1` belongs 70.2% (active).
Turning to `O=C(O)CCC(=O)N(Cc1ccco1)c1nc(-c2ccccc2)cs1`, the inhibition is -11.4%.
As for `O=C(CCC(=O)Nc1ccccc1)N/N=C/c1ccccc1F`, the inhibition was 0.99%.
In the case of `CCCCCCCCCCOC(=O)C[N+](C)(C)CC1CCCCC1O` (stereo unspecified) it was -3.34%.
To `CCOC(=O)c1cc2n(c1N)-c1ccccc1C2=O` belongs 1.96%; to `CC1Cc2ccccc2N1C(=O)CSc1nnc(C2CC2)n1C` (stereo unspecified), 14.8%.
To `OCC1(Cc2ccccc2C(F)(F)F)CCN(Cc2cccc3cnccc23)CC1` belongs 88.2% (active); to `CCC(C)(C)NC(=O)C(c1cccc(OC)c1OC)N(CC(C)C)C(=O)CCC(=O)Nc1cc(C)on1` (stereo unspecified), 9.34%.
For the compound `O=C(CCCN1C(=O)/C(=C/c2ccccc2)SC1=S)Nc1ccc(O)cc1`, the inhibition was 56.3% (active).
In the case of `O=C(CSc1nc(C2CC2)nc2ccccc12)Nc1ccc2c(c1)OCCO2` it was 6.82%; in that of `C/C(=N\NC(=O)OC(C)(C)C)c1ccc[nH]1`, -3.24%; in that of `Cc1ccc2c(c1)N(CC(=O)N(Cc1ccccn1)Cc1ccco1)C(=O)C(C(C)C)O2` (stereo unspecified), 75.7% (active).
In the case of `N#Cc1nc(Cc2ccccc2)oc1NCCc1ccccc1` it was 0.9%; in that of `COc1ccc(Cl)cc1N(CC(=O)N1CCCCC1)S(C)(=O)=O`, -4.47%.
In the case of `CC1=CC=CN2C1=NC(=O)CC2(C)C(=O)N(CC(=O)NC1CCCC1)c1ccccc1C` (stereo unspecified) it was 2.29%; in that of `CC1CCCN(CC(O)COc2ccc3c(c2)OCO3)C1` (stereo unspecified), 54.4% (active).
Regarding `COc1ccc(CCNC2=C(Cl)C(=O)N(Cc3ccccc3)C2=O)cc1OC`, the inhibition is 8.4%.
To `CCOC(=O)/C(C#N)=C/c1ccc(N2CCCCC2)cc1` belongs -8.77%; to `N#Cc1c(N)nc2c(c1N)CC(C(F)(F)F)O2` (stereo unspecified), 1.43%.
In the case of `CCOC(=O)COc1ccc(Cl)cc1C1NC(=O)NC(C)=C1C(C)=O` (stereo unspecified) it was 0.61%; in that of `Cc1cc(N)n2nc(-c3ccc(C(C)(C)C)cc3)cc2n1`, 80.3% (active); in that of `O=C(NCCOc1ccccc1F)Nc1ccc(Br)cc1`, 1.12%.
In the case of `CCc1[nH]nc(C(=O)N2CCCC(CNS(=O)(=O)c3cccs3)C2)c1C` (stereo unspecified) it was -4.31%; in that of `C=C(C)Cn1c(C)cc(C)c(S(=O)(=O)c2ccccc2C)c1=O`, 96% (active).
Consider `Oc1c(C(c2ccccn2)N2CCOCC2)ccc2cccnc12` (stereo unspecified), for which the inhibition is 5.34%.
To `O=c1[nH]oc(O)c1-c1ncc(C(F)(F)F)cc1Cl` belongs -7.85%; to `O=C(COc1ccc(-c2ccccc2)cc1)NN=C1CCCC1`, -3.72%.
To `CCC(=O)NCCc1nc2ccccc2n1CC` belongs -0.68%.
On to `Cc1cccc(-n2c(=O)c3c(C)c(C)sc3n(CC(N)=O)c2=O)c1`, for which the inhibition is 4.25%.
With `O=C(Cc1ccc(S(=O)(=O)N2CCOCC2)s1)NCCC(c1ccccc1)c1ccccc1`, the inhibition is 98.1% (active).
In the case of `CCc1ccccc1N1C(=O)C2C3CC(=O)C(c4ccccc43)C2C1=O` (stereo unspecified) it was 7.01%; in that of `Cc1ccc(S(=O)(=O)NCCSc2ccccc2)cc1[N+](=O)[O-]`, -8.64%.
For the compound `COc1cc(C(=O)N2C(=O)c3cccc(N)c3C2=O)cc(OC)c1OC`, the inhibition is -3.21%.
